Assay results published in PubChem BioAssay (EPA / NIEHS).
Results filed as inconclusive are left out. Activity calls are given as the source filed them. The calls were made as follows, unless noted: active = hit-call score of the fitted dose curve at least 0.9, where 1 is the maximum; inconclusive = response in the unintended direction; inactive = score below 0.9.

Key:
[1] = ATG_M_61_CIS: Attagene CIS-FACTORIAL HepG2 Assay for M61 Transcription Factor (Internal Marker) (AID 2282937; active = hit-call score of the fitted dose curve at least 0.9, where 1 is the maximum; inactive = score below 0.9); conditions: HepG2 Attagene CIS-FACTORIAL M61 internal marker reporter; actives raise or lower the signal
Summary of the method: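 Human liver HepG2, transient MRTU transfection (cis promoter elements), 24 h compound. Total RNA → oligo(dT) RT → PCR → FAM label → HpaI → CE. Internal background marker; bidirectional fitting, DMSO = baseline.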

[2] = ATG_GRE_CIS: Attagene CIS-FACTORIAL HepG2 Assay for human Glucocorticoid Response Elements (GRE) (AID 2282947; active = hit-call score of the fitted dose curve at least 0.9, where 1 is the maximum; inactive = score below 0.9); conditions: HepG2 GRE cis-reporter, Attagene multiplex mRNA; actives raise or lower the signal
Summary of the method: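 HepG2 cells transiently transfected with multiple cis-promoter reporter units measure endogenous TF activity; 24 h compound exposure. Reporter mRNA quantified by RT-PCR, FAM labelling, HpaI digestion and capillary electrophoresis; bidirectional fit vs DMSO baseline.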

[3] = molecular target: Hepatocyte nuclear factor 6 (Homo sapiens) (UniProt Q9UBC0); test: ATG_HNF6_CIS: Attagene CIS-FACTORIAL HepG2 Assay for human Hepatocyte Nuclear Factor 6 (HNF6) (AID 2282952; active = hit-call score of the fitted dose curve at least 0.9, where 1 is the maximum; inactive = score below 0.9); conditions: HepG2 Attagene cis-factorial HNF6 reporter transcription; actives raise or lower the signal
Summary of the method: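 Reporter mRNA induction or loss in HepG2 after 24 h exposure; transient cis-MRTU transfection; fragments quantified by capillary electrophoresis; bidirectional analysis, DMSO as negative control.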

[4] = ATG_MRE_CIS: Attagene CIS-FACTORIAL HepG2 Assay for human Metal Responsive Element (MRE) (AID 2282954; active = hit-call score of the fitted dose curve at least 0.9, where 1 is the maximum; inactive = score below 0.9); conditions: HepG2 MRE cis-reporter transcription, Attagene multiplex; actives raise or lower the signal
Summary of the method: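 HepG2 cells transiently transfected with multiple cis-element reporter units measure endogenous MTF1-driven transcription. After 24 h compound exposure, reporter mRNA is quantified by RT-PCR with 6-FAM labelling, HpaI digestion and capillary electrophoresis; bidirectional fits versus DMSO.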

[5] = ATG_PBREM_CIS: Attagene CIS-FACTORIAL HepG2 Assay for human Phenobarbital-responsive Enhancer Module (PBREM) (AID 2282955; active = hit-call score of the fitted dose curve at least 0.9, where 1 is the maximum; inactive = score below 0.9); conditions: HepG2 PBREM cis-reporter, Attagene multiplexed transcription; actives raise or lower the signal
Summary of the method: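 Endogenous transcription factors in human liver HepG2 cells drive a PBREM cis-element reporter, whose transcript level after 24 h treatment is quantified by RT-PCR with capillary electrophoresis; activity fitted in both directions against DMSO.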

[6] = molecular target: Paired box protein Pax-6 (Homo sapiens) (UniProt P26367); test: ATG_Pax6_CIS: Attagene CIS-FACTORIAL HepG2 Assay for human Paired Box 6 (PAX6) (AID 2282956; active = hit-call score of the fitted dose curve at least 0.9, where 1 is the maximum; inactive = score below 0.9); conditions: HepG2 CIS-FACTORIAL PAX6 reporter transcription, RNA readout; actives raise or lower the signal
Summary of the method: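 HepG2 cells transiently transfected with cis-promoter-driven multiplexed reporter units sensing endogenous transcription factor activity; 24 h chemical exposure. Reporter mRNA quantified by RT-PCR, 6-FAM labelling, HpaI digestion and capillary electrophoresis; bidirectional fit versus DMSO baseline.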

[7] = ATG_RORE_CIS: Attagene CIS-FACTORIAL HepG2 Assay for human RAR-related Orphan Receptor Element (RORE) (AID 2282959; active = hit-call score of the fitted dose curve at least 0.9, where 1 is the maximum; inactive = score below 0.9); conditions: HepG2 Attagene cis-factorial RORE reporter, mRNA; actives raise or lower the signal
Summary of the method: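 Transient MRTU transfection of human HepG2 liver cells (FuGene 6); 24 h compound exposure; TriZol RNA, oligo(dT) RT, PCR, FAM labeling, HpaI cut, CE fragment analysis. DMSO = negative control/baseline.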

[8] = molecular target: Hepatocyte nuclear factor 4-alpha (Homo sapiens) (UniProt P41235); test: ATG_HNF4a_TRANS: Attagene TRANS-FACTORIAL HepG2 Assay for human Hepatocyte Nuclear Factor 4 alpha (HNF4a) (AID 2282982); conditions: HepG2 HNF4a transactivation reporter, mRNA readout
Summary of the method: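 HepG2 cells transiently transfected with multiplexed GAL4-UAS reporter units responsive to chimeric NR-GAL4 proteins; compound exposure 24 h. Reporter mRNA quantified by RT-PCR, 6-FAM labelling, HpaI digestion and capillary electrophoresis; gain of signal versus DMSO baseline.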

[9] = ATG_M_06_TRANS: Attagene TRANS-FACTORIAL HepG2 Assay for M06 Transcription Factor (Internal Marker) (AID 2282983); conditions: HepG2 Attagene TRANS M06 internal marker reporter
Summary of the method: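 Measured by capillary electrophoresis of fluorescently labelled RT-PCR products, this endpoint reflects reporter mRNA in HepG2 cells harbouring exogenous NR-GAL4 reporter constructs after 24 h exposure, with DMSO as baseline.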

[10] = molecular target: Myc proto-oncogene protein (Homo sapiens) (UniProt P01106); test: ATG_Myc_CIS: Attagene CIS-FACTORIAL HepG2 Assay for human Myelocytomatosis (Myc) Proto-Oncogene Transcription Factor (AID 2282990; active = hit-call score of the fitted dose curve at least 0.9, where 1 is the maximum; inactive = score below 0.9); conditions: HepG2, Attagene cis-reporter transcription factor activity; actives raise or lower the signal
Summary of the method: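 DMSO-normalised, bidirectionally fitted reporter mRNA signal. HepG2 cells transfected with cis reporter constructs, treated 24 h; transcripts detected by RT-PCR, 6-FAM primer extension and CE.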

[11] = molecular target: Peroxisome proliferator-activated receptor gamma (Homo sapiens) (UniProt P37231); test: ATG_PPARg_TRANS: Attagene TRANS-FACTORIAL HepG2 Assay for human Peroxisome Proliferator-activated Receptor-gamma (PPARg) (AID 2283007)
Summary of the method: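 Transient transfection of HepG2 with GAL4-UAS-driven reporter units; chemical dosing 24 h; total RNA → oligo(dT) RT → PCR with reporter primers → 6-FAM primer extension → HpaI digest 2 h 37 C → capillary electrophoresis. Positive direction vs DMSO.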

[12] = molecular target: Nuclear receptor subfamily 1 group I member 2 (Homo sapiens) (UniProt O75469); test: ATG_PXR_TRANS: Attagene TRANS-FACTORIAL HepG2 Assay for human Pregnane X Receptor (PXR) (AID 2283008)
Summary of the method: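 HepG2 cells transiently transfected with GAL4-UAS reporter units and PXR-Gal4 chimera, exposed 24 h. Reporter mRNA quantified by RT-PCR, fluorescent labelling, HpaI digestion and capillary electrophoresis; gain of signal vs DMSO.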

[13] = TOX21_p53_BLA_p5_viability: Viability Assessment in the Tox21 HCT-116 p53 Agonism Beta-lactamase Assay, Phase 5 (AID 2283600)
Summary of the method: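 Counter-readout for cytotoxicity: ATP-dependent luminescence from CellTiter-Glo, read in the beta-lactamase wells after 30 min at RT, following a 16 h compound exposure at 37C.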

[14] = molecular target: Cellular tumor antigen p53 (Homo sapiens) (UniProt P04637); test: TOX21_p53_BLA_p4_ratio: Tox21 HCT-116 p53 Agonism Beta-lactamase Assay, Ratio, Phase 4 (AID 2283601)
Summary of the method: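 HCT116 cells carrying an inducible beta-lactamase reporter were plated at 4000 cells/well, rested 5 h, then exposed to compounds in DMSO (217-fold dilution) for 16 h at 37C. CCF4-AM substrate was loaded 2 h at room temperature; 460/530 nm emission ratio scored gain-of-signal versus DMSO.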

[15] = ATG_NF_kB_CIS: Attagene CIS-FACTORIAL HepG2 Assay for human Nuclear Factor Kappa B (NF-kB) (AID 2282991; active = hit-call score of the fitted dose curve at least 0.9, where 1 is the maximum; inactive = score below 0.9); conditions: HepG2 Attagene cis-factorial NF-kB reporter mRNA; actives raise or lower the signal
Summary of the method: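 Transient MRTU transfection of human HepG2 liver cells → 24 h chemical exposure → total RNA, oligo(dT) RT → PCR, 6-FAM primer extension, HpaI digest 2 h 37 C → CE fragment analysis. Bidirectional fitting, DMSO negative control.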

[16] = molecular target: human Retinoid X Receptor beta (RXRb), RXRB (gene 6257) (UniProt P28702); test: ATG_RXRb_TRANS: Attagene TRANS-FACTORIAL HepG2 Assay for human Retinoid X Receptor beta (RXRb) (AID 2283013)
Summary of the method: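 Multiplexed TRANS reporter assay in HepG2; 24 h dosing; reporter mRNA by RT-PCR/CE fluorescence; gain-of-signal relative to DMSO.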

[17] = molecular target: Cellular tumor antigen p53 (Homo sapiens) (UniProt P04637); test: TOX21_p53_BLA_p3_ratio: Tox21 HCT-116 p53 Agonism Beta-lactamase Assay, Ratio, Phase 3 (AID 2283596)
Summary of the method: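 HCT116 p53-bla cells (4000/well) given compound in DMSO (217-fold dilution) after 5 h, incubated 16 h at 37C. CCF4-AM substrate 2 h at room temperature; 460/530 nm emission ratio, gain fitted against DMSO.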

[18] = molecular target: Cellular tumor antigen p53 (Homo sapiens) (UniProt P04637); test: TOX21_p53_BLA_p5_ratio: Tox21 HCT-116 p53 Agonism Beta-lactamase Assay, Ratio, Phase 5 (AID 2283599)
Summary of the method: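 HCT-116 cells carrying a p53-inducible beta-lactamase reporter were seeded at 4000 cells/well and dosed after 5 h with compound in DMSO (217-fold dilution). After 16 h at 37C, CCF4-AM substrate was added for 2 h, and the 460/530 nm emission ratio was scored as gain-of-signal versus DMSO.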

[19] = molecular target: Cellular tumor antigen p53 (Homo sapiens) (UniProt P04637); test: TOX21_p53_BLA_p2_ratio: Tox21 HCT-116 p53 Agonism Beta-lactamase Assay, Ratio, Phase 2 (AID 2283592)
Summary of the method: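 An inducible beta-lactamase reporter in HCT116 cells signals p53 pathway activation. After 16 h chemical exposure at 37C, cells load CCF4-AM substrate for 2 h at room temperature; activity is the cleaved/uncleaved emission ratio relative to DMSO.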

[20] = molecular target: human Peroxisome Proliferator-activated Receptor alpha (PPARa), PPARA (gene 5465) (UniProt Q07869); test: ATG_PPARa_TRANS: Attagene TRANS-FACTORIAL HepG2 Assay for human Peroxisome Proliferator-activated Receptor alpha (PPARa) (AID 2283001);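 as to AC50: potency for gain of reporter signal over DMSO so agonist or activator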
Summary of the method: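 HepG2 cells transiently transfected with multiplexed GAL4-UAS reporter units and chimeric NR-Gal4 constructs were dosed for 24 h. Reporter mRNA was measured by RT-PCR with fluorescent labelling and capillary electrophoresis; gain of signal fitted against DMSO.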

Measured: AC50

Chain of human Peroxisome Proliferator-activated Receptor alpha (PPARa), PPARA (gene 5465) (Q07869 whole entry, looked up, the tested form may be a part): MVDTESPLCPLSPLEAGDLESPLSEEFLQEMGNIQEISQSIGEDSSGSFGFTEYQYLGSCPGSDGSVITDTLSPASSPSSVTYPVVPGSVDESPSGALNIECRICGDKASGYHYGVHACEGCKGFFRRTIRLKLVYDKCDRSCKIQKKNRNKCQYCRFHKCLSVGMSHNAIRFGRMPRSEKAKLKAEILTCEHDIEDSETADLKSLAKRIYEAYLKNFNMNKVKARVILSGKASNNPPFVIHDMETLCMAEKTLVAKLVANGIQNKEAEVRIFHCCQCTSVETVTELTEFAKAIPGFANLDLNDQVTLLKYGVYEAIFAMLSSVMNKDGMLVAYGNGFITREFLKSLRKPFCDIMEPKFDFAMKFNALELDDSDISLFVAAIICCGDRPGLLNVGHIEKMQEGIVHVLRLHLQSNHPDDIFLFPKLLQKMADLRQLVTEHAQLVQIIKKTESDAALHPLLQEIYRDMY
Chain of Hepatocyte nuclear factor 6 (Homo sapiens) (Q9UBC0 whole entry, looked up, the tested form may be a part): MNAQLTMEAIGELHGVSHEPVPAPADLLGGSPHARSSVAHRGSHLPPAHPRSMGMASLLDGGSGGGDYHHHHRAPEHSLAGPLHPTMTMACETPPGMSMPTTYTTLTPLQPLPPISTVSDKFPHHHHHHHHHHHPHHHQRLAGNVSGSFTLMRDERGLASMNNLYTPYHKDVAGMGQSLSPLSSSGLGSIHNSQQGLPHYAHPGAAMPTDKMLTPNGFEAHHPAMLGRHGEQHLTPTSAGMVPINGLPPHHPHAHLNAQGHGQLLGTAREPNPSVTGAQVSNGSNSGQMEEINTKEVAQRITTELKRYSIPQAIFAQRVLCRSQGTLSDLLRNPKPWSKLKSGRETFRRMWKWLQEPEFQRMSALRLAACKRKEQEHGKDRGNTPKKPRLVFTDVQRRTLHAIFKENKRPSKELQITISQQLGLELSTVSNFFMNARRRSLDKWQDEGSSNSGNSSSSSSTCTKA
Chain of Myc proto-oncogene protein (Homo sapiens) (P01106 whole entry, looked up): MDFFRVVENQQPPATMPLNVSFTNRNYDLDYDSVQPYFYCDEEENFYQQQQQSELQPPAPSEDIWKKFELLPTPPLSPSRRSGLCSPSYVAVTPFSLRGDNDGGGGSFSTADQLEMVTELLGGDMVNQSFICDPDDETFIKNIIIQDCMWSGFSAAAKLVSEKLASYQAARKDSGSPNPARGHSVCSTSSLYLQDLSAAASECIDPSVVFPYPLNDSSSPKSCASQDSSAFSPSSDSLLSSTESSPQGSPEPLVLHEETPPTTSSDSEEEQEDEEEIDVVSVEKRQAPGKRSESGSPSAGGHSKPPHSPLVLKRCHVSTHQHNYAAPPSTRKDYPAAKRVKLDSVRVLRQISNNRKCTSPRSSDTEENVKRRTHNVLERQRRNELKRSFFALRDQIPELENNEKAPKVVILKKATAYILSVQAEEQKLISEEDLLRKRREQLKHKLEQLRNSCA
Chain of Cellular tumor antigen p53 (Homo sapiens) (P04637 whole entry, looked up): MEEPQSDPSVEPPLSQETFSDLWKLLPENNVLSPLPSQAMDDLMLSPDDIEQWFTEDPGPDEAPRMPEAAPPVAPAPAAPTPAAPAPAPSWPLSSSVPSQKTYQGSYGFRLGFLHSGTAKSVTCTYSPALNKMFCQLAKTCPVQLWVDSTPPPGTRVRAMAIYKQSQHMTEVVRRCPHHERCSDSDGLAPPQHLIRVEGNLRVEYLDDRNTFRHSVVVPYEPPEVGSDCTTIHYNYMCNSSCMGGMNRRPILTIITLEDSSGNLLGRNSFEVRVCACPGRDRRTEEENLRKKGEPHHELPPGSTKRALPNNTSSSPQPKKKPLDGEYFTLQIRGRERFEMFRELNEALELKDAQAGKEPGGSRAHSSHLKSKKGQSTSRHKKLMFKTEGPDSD
Chain of human Retinoid X Receptor beta (RXRb), RXRB (gene 6257) (P28702 whole entry, looked up): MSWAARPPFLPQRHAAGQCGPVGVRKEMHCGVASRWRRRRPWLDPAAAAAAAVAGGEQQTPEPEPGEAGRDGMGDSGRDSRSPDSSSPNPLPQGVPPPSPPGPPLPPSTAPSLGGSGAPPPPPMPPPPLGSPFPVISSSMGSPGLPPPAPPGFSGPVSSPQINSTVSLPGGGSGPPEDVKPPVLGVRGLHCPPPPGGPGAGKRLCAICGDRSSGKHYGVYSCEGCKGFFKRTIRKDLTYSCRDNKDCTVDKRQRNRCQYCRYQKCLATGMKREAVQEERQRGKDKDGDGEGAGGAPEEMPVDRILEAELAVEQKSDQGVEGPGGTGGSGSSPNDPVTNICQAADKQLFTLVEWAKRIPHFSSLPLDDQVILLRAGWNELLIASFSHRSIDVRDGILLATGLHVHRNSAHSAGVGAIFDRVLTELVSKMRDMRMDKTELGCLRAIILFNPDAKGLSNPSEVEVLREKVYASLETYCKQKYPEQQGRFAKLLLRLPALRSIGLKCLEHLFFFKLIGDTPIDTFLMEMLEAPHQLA
Chain of Nuclear receptor subfamily 1 group I member 2 (Homo sapiens) (O75469 whole entry, looked up, the tested form may be a part): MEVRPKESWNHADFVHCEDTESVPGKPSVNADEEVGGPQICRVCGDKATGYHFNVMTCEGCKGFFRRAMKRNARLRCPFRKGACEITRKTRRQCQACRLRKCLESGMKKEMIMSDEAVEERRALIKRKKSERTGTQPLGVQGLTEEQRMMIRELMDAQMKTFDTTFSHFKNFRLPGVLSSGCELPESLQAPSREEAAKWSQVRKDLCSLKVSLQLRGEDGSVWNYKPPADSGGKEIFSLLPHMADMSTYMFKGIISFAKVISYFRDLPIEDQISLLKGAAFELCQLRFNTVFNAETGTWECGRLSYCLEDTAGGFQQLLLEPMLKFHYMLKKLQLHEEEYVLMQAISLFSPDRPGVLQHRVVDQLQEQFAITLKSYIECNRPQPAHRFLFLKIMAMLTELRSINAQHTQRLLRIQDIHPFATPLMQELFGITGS
Chain of Paired box protein Pax-6 (Homo sapiens) (P26367 whole entry, looked up): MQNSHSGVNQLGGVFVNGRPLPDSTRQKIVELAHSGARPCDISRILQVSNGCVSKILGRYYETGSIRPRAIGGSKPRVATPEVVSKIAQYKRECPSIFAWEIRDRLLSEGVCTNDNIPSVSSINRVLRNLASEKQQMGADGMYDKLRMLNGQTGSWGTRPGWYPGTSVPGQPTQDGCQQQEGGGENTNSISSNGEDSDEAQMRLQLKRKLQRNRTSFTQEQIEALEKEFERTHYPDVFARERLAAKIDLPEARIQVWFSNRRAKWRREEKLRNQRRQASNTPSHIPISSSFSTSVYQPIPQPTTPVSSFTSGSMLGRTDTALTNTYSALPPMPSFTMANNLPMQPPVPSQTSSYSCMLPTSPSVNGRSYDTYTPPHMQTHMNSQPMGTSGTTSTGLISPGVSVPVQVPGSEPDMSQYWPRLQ
Chain of Peroxisome proliferator-activated receptor gamma (Homo sapiens) (P37231 whole entry, looked up, the tested form may be a part): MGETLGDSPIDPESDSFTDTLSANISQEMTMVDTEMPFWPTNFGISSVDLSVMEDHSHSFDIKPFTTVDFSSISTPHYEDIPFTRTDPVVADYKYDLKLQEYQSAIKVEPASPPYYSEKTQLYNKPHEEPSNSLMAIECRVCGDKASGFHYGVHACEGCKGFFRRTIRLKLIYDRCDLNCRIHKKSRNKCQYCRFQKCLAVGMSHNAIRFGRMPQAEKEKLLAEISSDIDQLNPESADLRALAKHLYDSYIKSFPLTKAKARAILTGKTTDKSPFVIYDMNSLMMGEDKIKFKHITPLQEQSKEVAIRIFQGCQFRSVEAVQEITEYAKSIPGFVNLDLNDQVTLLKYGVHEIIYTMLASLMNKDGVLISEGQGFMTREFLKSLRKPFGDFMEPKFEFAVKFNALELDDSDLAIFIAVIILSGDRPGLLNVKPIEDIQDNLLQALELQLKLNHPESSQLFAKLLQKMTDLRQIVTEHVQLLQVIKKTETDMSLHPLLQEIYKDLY
Chain of Hepatocyte nuclear factor 4-alpha (Homo sapiens) (P41235 whole entry, looked up, the tested form may be a part): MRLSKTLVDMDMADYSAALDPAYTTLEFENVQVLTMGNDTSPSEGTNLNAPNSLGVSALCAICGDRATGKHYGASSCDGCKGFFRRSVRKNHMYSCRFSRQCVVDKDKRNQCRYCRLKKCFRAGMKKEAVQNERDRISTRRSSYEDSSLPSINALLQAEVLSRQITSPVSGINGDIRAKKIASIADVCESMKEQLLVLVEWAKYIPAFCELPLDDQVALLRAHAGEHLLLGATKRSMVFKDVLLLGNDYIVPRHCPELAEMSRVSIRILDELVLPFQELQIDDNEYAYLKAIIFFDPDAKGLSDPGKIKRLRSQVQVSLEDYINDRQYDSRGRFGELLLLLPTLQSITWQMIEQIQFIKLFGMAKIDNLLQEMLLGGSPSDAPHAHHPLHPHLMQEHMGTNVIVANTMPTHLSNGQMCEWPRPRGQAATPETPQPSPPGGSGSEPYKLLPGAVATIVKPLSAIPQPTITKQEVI

C=C(Cl)Cl
not listed: [15] | [16] | [17] | [18] | [19] | [20]
inactive: all other assays above

Cc1ccc(N(SC(F)(Cl)Cl)S(=O)(=O)N(C)C)cc1
active: [6] 17.9 µM | [10] 20.3 µM | [14] 44.8 µM
not listed: [2] | [3] | [4] | [7] | [19] | [20]
inactive: all other assays above

O=CNC(N1CCN(C(NC=O)C(Cl)(Cl)Cl)CC1)C(Cl)(Cl)Cl (stereo not drawn)
active: [12] 6.57 µM
not listed: [4] | [7] | [14] | [16] | [20]
inactive: all other assays above

N#CC(c1ccccc1)c1ccccc1
active: [11] 83.2 µM | [12] 4.59 µM | [16] 49.1 µM
not listed: [13] | [15] | [20]
inactive: all other assays above

CSc1nc(N=[N+]=[N-])nc(NC(C)C)n1
inactive: [3] | [4] | [5] | [6] | [10] | [15] | [16] | [18] | [14]
active: [11] 15.4 µM | [12] 14 µM

COc1cc(OC)nc(Oc2cccc(Oc3nc(OC)cc(OC)n3)c2C(=O)O)n1
not listed: [1] | [2] | [8] | [9] | [14]
inactive: all other assays above

Cc1ncc(C[n+]2csc(CCO)c2C)c(N)n1
not listed: [2] | [9] | [12] | [16] | [20]
inactive: all other assays above

CC(=O)C=Cc1ccccc1
inactive: [1] | [2] | [4] | [5] | [7] | [8] | [16]
active: [6] 130 µM | [15] 163 µM | [20] 100 µM | [11] 27 µM | [12] 35.9 µM

CCNCC
inactive: [1] | [2] | [3] | [4] | [6] | [7] | [9] | [10] | [20] | [11]
